EP2 antag: blocks the human prostaglandin E2 receptor EP2; C6 glioma cells expressing human EP2, cAMP TR-FRET; cells stimulated with saturating PGE2; P43116; inhibition, % at 25 µM; 260,000 compounds, 0.52% hits; AID 1422;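 active means percent inhibition above 40 after rounding to a whole number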;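 further: rat C6 glioma host cells with rolipram phosphodiesterase inhibitor present; the protocol text gives 20 µM as final concentration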
Target sequence (P43116 whole entry, looked up): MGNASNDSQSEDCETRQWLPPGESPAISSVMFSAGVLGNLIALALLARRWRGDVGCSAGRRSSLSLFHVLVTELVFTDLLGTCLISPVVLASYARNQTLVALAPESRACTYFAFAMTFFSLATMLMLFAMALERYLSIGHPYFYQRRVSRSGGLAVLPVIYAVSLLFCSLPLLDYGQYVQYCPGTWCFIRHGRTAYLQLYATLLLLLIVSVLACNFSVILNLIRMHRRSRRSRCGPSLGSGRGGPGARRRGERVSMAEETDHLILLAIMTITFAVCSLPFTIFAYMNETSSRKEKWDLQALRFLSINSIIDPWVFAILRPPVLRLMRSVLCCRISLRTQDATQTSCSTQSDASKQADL
S1P4 ag: agonists of human S1P4 receptor | S1P4-expressing cell line, agonist reporter assay | activation, % at 4.98 µM | 220,000 compounds, 0.35% hits; in the data active means activation above about 11%;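 further: 0% = DMSO vehicle and 100% = reference agonist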
EP2 mod: modulates human prostaglandin E2 receptor EP2 signaling | EP2-expressing cells, cAMP HTRF FRET, PGE2 co-stimulation | induction, % at 25 µM | 260,000 compounds, 0.83% hits | AID 940;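 active means compounds whose cAMP rise, as percent of the full-agonist control response, exceeds 60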;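 further: rat C6 glioma line stably carrying human EP2 under a CMV promoter; the protocol text gives 20 µM as final concentration; 100% = response of wells given 1 µM PGE2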
S1P4 antagonist: human S1P4 receptor antagonism; 220,000 compounds, 0.26% hits; O95977; S1P4-expressing cells, antagonist mode, reporter read-out; inhibition, % at 4.98 µM; AID 1510; in the data active means inhibition above about 29%;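 further: 0% = wells stimulated with agonist and 100% = vehicle wells without agonist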
S1P3 antagonist: S1P3 (human) receptor antagonism; CHO S1P3 NFAT-BLA reporter, FRET fluorescence, antagonist mode; inhibition, % at 4.98 µM; 170,000 compounds, 0.27% hits; AID 485;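 active means inhibition above the plate cutoff, the mean inhibition of test wells on that plate plus 3 SD, cut at about 28% in these data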;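 further: cells challenged with S1P at its EC80 of 0.8 µM; blue over green emission ratio from cleaved BLA substrate after 4 h stimulation; 0% = S1P-stimulated wells and 100% = unstimulated DMSO-only wells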
The depositor's hits bear a star; / = no result given; ! = repeats disagree. Compounds with a hit are over-represented: about 1.9% of the library has one in this group of screens.

SMILES	EP2 antag	S1P4 ag	EP2 mod	S1P4 antagonist	S1P3 antagonist
O=C1ON=C(c2ccccc2)/C1=C/c1ccco1	95.8*	-2.1	-54.4	0.3	-2.9
N#CCSc1nnc(COc2cccc3ccccc23)n1-c1cccc(Cl)c1	2.7	0.0	71.5*!	6.1	14.8
O=C(CSc1nccc2ccccc12)NCc1noc(-c2ccccc2)n1	14.6	/	9.8	/	/
Cc1ccc(CN2CCSc3ccc(C(=O)NCc4ccccn4)cc32)cc1	8.8	0.4	61.2*	6.4	-1.8
CCc1nnc(NC(=O)CSc2nc(-c3ccccc3)c(-c3ccccc3)o2)s1	9.0	1.7	-15.9	-10.6	1.8
CCOc1ccc(N(C(=O)c2ccco2)C(C(=O)NC2CCCC2)c2ccccc2)cc1 (centres undefined)	5.9	/	60.5*	/	/
COc1cccc(C(O)CN2CCC(O)(c3ccccc3OC)CC2)c1 (centres undefined)	6.0	/	-51.2	/	/
CC(=O)O[C@H]1CC[C@@]2(C)C(C[C@@H](OC(C)=O)[C@]3(C)C2CC[C@@]2(C)[C@H](c4ccoc4)OC(=O)[C@H]4O[C@]423)C1(C)C (some centres undefined)	9.0	/	25.1	/	/
O=C(NC1CCCC1)C(c1ccncc1)N(Cc1ccc2c(c1)OCO2)C(=O)Cc1cccs1 (centres undefined)	9.9	/	-0.2	/	/
CN(C)C[C@H]1CCC2=C(C1=O)C(c1ccc(Cl)c(Cl)c1)C1=C(CC[C@H](CN(C)C)C1=O)O2	54.8*	/	-11.9	/	/
O=S1(=O)CCN(c2ccccc2CC(c2c[nH]c3ccccc23)c2c[nH]c3ccccc23)CC1	52.4*	/	6.6	/	/
O=C(/C=C1\C(=O)Nc2ccccc21)/C=C1\C(=O)Nc2ccccc21	12.2	-0.8	-44.1	46.4*	-6.3
N#CCSc1nc2c(cc1C#N)CCCCCC2	5.7	-0.6	12.6	2.4	/
CCn1c(SCC(=O)N2CCCC(C)C2)nnc1-c1ccco1 (centres undefined)	8.0	/	71.1*	/	/
O=C(N1CCN(c2ccccn2)CC1)C(Cl)(Cl)Cl	7.2	-0.6	15.6	-5.0	5.3
CN(C)c1ccc(C(=O)Nc2nc3c(s2)CCCC3)cc1	17.0	-0.3	-38.8	2.3	90.2*
Cc1cc(C)c(NC(=O)CN2CCN(C)CC2)c(C)c1	6.7	/	-11.3	/	79.1*
c1ccc(Nc2nc(NCC3CCCO3)c3ccccc3n2)cc1 (centres undefined)	12.8	1.3	-86.5	-4.4	3.5
O=S(=O)(Nc1ccc(-c2ccccc2)cc1)c1cccs1	20.2	/	16.3	/	/
CCCCCCCc1nc2c(=O)n(C)c3ccccc3c2o1	6.9	0.1	69.7*	-9.2	/
CCCNS(=O)(=O)c1ccc(OCC(=O)N2CCc3ccccc3C2)cc1	11.2	/	-30.5	/	/
Cc1ncc(-c2ccncc2)c(C2CCCN(CC(=O)NCc3ccco3)C2)n1 (centres undefined)	/	/	-17.2	/	/
O=C(c1ccco1)N1N=C(c2ccncc2)CC1(O)C(F)(F)F (centres undefined)	6.9	1.7	36.3	9.6	2.3
CC1(C)OC(=O)C(=CNCC(O)c2ccccc2)C(=O)O1 (centres undefined)	7.2	-0.3	0.1	-0.3	-3.6
COc1ccc(-c2nc3ccccc3nc2-c2ccccc2)cc1	4.8	1.7	36.9	-0.1	-14.5
SMILES	EP2 antag	S1P4 ag	EP2 mod	S1P4 antagonist	S1P3 antagonist
CC1CC(C)CN(C(=O)Cn2c(SCC(=O)N3CCCCC3)nc3ccccc32)C1 (centres undefined)	24.4	/	23.5	/	/
NS(=O)(=O)c1ccc(Oc2ccc(S(N)(=O)=O)cc2)cc1	9.0	1.1	-26.2	-15.6	-6.8
CCNc1nc(CC)nc2c1oc1ccccc12	6.0	0.9	-4.6	-3.3	/
COC(=O)c1c(NC(=O)COc2ccccc2C)sc(C(=O)N2CCCCC2)c1C	13.2	/	25.1	/	/
O=C(CSc1nc2ccccc2n1Cc1c(F)cccc1Cl)N1CCOCC1	11.4	/	7.2	/	/
NS(=O)(=O)c1ccc(N=Nc2cc3ccccc3c(C(=O)O)c2O)cc1	45.3*	/	-6.6	/	/
CCCCCc1nc2c(=O)n(C)c3ccccc3c2o1	2.8	2.0	23.1	2.4	-2.3
COCCn1nnnc1CN(Cc1cc2ccc(C)c(C)c2[nH]c1=O)C1CCCCC1	12.0	/	-61.0	/	/
CC(C)c1ccc(O)c(O)c(=O)c1 (tested in a mixture with another compound)	40.8*	/	47.5	/	/
Cc1occc1-c1nnc(SCC(=O)Nc2ccccc2Cl)n1Cc1ccco1	10.0	/	22.1	/	/
COc1ccccc1CN(Cc1cc2cccc(C)c2[nH]c1=O)C(c1nnnn1C(C)(C)C)C(C)C (centres undefined)	12.1	/	87.6*	/	/
CCN1CCN(c2ccc(NC(=O)c3ccccc3F)cc2)CC1	59.5*	/	-41.3	/	/
CCOC(=O)C1=NN(c2ccccc2)C2(S1)SC(C(C)=O)=C(C)N2c1ccccc1 (centres undefined)	2.5	1.1	63.3*	-3.7	/
Cc1ccc2nc(N3C(=O)C(O)=C(C(=O)c4ccc(C)o4)C3c3ccco3)sc2c1 (centres undefined)	49.0*	/	14.0	/	/
CC(=O)c1ccc(N(C(=O)Cc2cccs2)C(C(=O)NC2CCCCC2)c2cccs2)cc1 (centres undefined)	66.7*	/	46.5	/	/
COCCNc1cc(C)nc2cc(-c3ccc(C)cc3)nn12	9.4	0.9	62.1*	-12.8	9.0
COc1ccc(Cn2nnnc2CN(Cc2ccco2)Cc2cc3cc(C)c(C)cc3[nH]c2=O)cc1	1.7	/	-21.6	/	/
N#CC1=C(N)Oc2c(c(=O)oc3ccccc23)C12C(=O)Nc1ccc(F)cc12 (centres undefined)	9.7	/	0.4	/	/
CSc1nc(SCC(=O)O)c2sc3nc(-c4ccccc4)c4c(c3c2n1)CCC4	9.9	-0.5	61.2*	-7.9	-0.8
Cn1c(NC(=O)c2cccnc2)nc2ccccc21	51.5*	-1.1	16.6	2.1	-24.1
O=C(Cc1ccccc1)Nc1cccc(N2C(=O)C=CC2=O)c1	132.9*	1.5	-69.4	-12.3	-5.8
CCOC(=O)c1sc(NC(=O)C(CC)c2ccccc2)nc1C (centres undefined)	10.8	/	-29.6	/	/
CN(CCO)c1nc2c([nH]1)c(=O)[nH]c(=O)n2C	7.0	/	-9.8	/	/
O=C1C=CC(=O)N1c1ccc(OC(F)F)cc1	108.6*	0.7	-61.9	-17.9	4.5
CC1(C)[C@@H]2CC[C@@]1(CS(=O)(=O)Nc1ccccc1)C(=O)C2	50.6*	/	23.6	/	/
CCOc1ccc(S(=O)(=O)Nc2nc3ccccc3nc2-n2ccc(=NC(=O)c3cccs3)cc2)cc1	44.5*	-1.1	-0.1	16.6	16.2
COCCn1nnnc1C(C(C)C)N(Cc1cc2cc(OC)ccc2[nH]c1=O)C1CCCCC1 (centres undefined)	6.6	/	17.6	/	/
CCCC(c1nnnn1C1CCCC1)N(Cc1ccco1)Cc1cc2cccc(C)c2[nH]c1=O (centres undefined)	9.1	/	58.4	/	/
Nc1ccc2c(c1)Cc1cc([N+](=O)[O-])ccc1-2	7.5	-0.2	-67.2	19.7	52.5*

Screening data: PubChem BioAssay, several laboratories
